The values below come from paper PMC12136788.

Positions count from the first letter of the chain named. In all, about 24,000 sequences were measured (“enrichment r”: median about 0.99, highest 2% from about 3.7 on). Only a selection was taken, and the highest values are over-represented in it overall.

B1: chr11:6247107:6247108:+_ENSMUSG00000020456_ENSMUST00000003461|mus_mus|FALSE|FALSE (ssRNA)
RNA: GGGAGUUCUACAGUCCGACGAUCAAACAUAGGUUCGUCCAUCUCAUUGUGGCCAUUUCGUCGAUAACACACCAGAUCAACUACAACAUCCUUGUGGAAGGUGUUUCUCCACUCAGCUGCCACCUUGCAUACAUACAUGACAGCCAACAGAGGAUUGAGCAUCA
B2: chr15:76911001:76911002:-_ENSMUSG00000033565_ENSMUST00000166610|mus_hu|motif|central (ssRNA)
RNA: GGGAGUUCUACAGUCCGACGAUCAAGAGCAUGACAAAAUAAAAACACACAAAUUUACGUCUGAUGUUCACCUUGCCCACGGUUUUUUUUUCCUAUCUUAAAACAGUGCAAACAGGUAACUUAUGCUUUUAAAACACCACGACCCAACAGAGGAUUGAGCAUCA
B3: chr17:17165348:17165349:-_ENSG00000141030_ENST00000268717|hu_mus|motif|central (ssRNA)
RNA: GGGAGUUCUACAGUCCGACGAUCUAUUUGAGAGGUGUAUUUAGGCAGCUGUUGUACUUUGCCAAGUAAUAUCAAAGACACGGGAAUAUACUUUUUAUAUGAUUCCAACAUGAUAUGGCUGACGGCCAUGGCAGGAGUAGUUAUCAACAGAGGAUUGAGCAUCA
B4: chr8:74858975:74858976:-_ENSG00000154582_ENST00000284811|hu_mus|hu_hu_hu_mus_True|8_48 (ssRNA)
RNA: GGGAGUUCUACAGUCCGACGAUCGACCUUGUAGGUAAAAUACAUGCACACUUUUGAUAGCACAUGUGAGGGGAUCUCUCUAAAAUUGACCUCAUUGGUUUCAUUCUCAGCAAACUGACCUGGACCACUCAACAUGGCCUUUAUCAACAGAGGAUUGAGCAUCA
B5: chr2:48026839:48026840:+_ENSG00000116062_ENST00000540021|hu_hu|hu_hu_hu_mus_False|48_88 (ssRNA)
RNA: GGGAGUUCUACAGUCCGACGAUCAUAGUGAGCCACUAGCGUCCUAAAUCUCGAACAGUGGCGGUCAUCCGAAAACUGGCCGAUGAAAAACUUUCCCAGUGAAGUGUCCACAAAGCAAACACCAUACACACGAGUGUGACCAGACAACAGAGGAUUGAGCAUCA
B6: chr11:86535762:86535763:-_ENSMUSG00000047126_ENSMUST00000103186|mus_hu|FALSE|FALSE (ssRNA)
RNA: GGGAGUUCUACAGUCCGACGAUCUGCAAAGCACUGAAUGACUUUAUUUGGGACGUUAGCCCUUAGGUACACACUAAGUGCCAAUGUAGGGUCCACAGAUUUCACAAGAUCACCCAGUUCUUCAGAACAUUCCAGCUUAUCUUCCAACAGAGGAUUGAGCAUCA
B7: chr7:118226368:118226369:-_ENSMUSG00000005610_ENSMUST00000162415|mus_hu|FALSE|FALSE (ssRNA)
RNA: GGGAGUUCUACAGUCCGACGAUCCAGCAGCUGCCACCGCAGCUGCCUCCUCAGGAUCCGGUCGUCGGGGAUAGGGAAGGGAGGGGAAAGGGGAACGGAAAACAAAAAAAAGGGGGAGGGAAGGGGGAGGAAGGAGUCGGGGACCAACAGAGGAUUGAGCAUCA
B8: chr19:8913615:8913616:-_ENSMUSG00000071658_ENSMUST00000096259|mus_hu|mus_mus_mus_hu_False|18_18 (ssRNA)
RNA: GGGAGUUCUACAGUCCGACGAUCAGGGUACCAAAACCUUCUGCCUGAAAUGGGUGCCCCACCCAGUAGGGAGUUGCAGCUGAAAGUAUCUGAUGCAGAAGCAGUGACUAUACGAAAGGUCACUAGAGGGGAGGGCCAGGCCAGCAACAGAGGAUUGAGCAUCA
B9: chr17:65740002:65740003:+_ENSG00000130935_ENST00000581375|hu_hu|hu_hu_hu_mus_False|98_108 (ssRNA)
RNA: GGGAGUUCUACAGUCCGACGAUCAACCCGUUCUUGCCUGGAUGAAGAACAGGAAGAUUCAUAUUAAAAAAAAUAUAUAUCCAUCAAGUUAGGUGUGGUGGCCACACCUUUACUCCCAGCACUUUGGGAGGUGGAUCUCUGAGUCAACAGAGGAUUGAGCAUCA
B10: chr7:56126341:56126342:+_ENSG00000146731_ENST00000540286|hu_mus|hu_hu_hu_mus_True|8_78 (ssRNA)
RNA: GGGAGUUCUACAGUCCGACGAUCCAUGUUUCUCCUCUUGGCUCUGCGCAGAGCUACUAUGCCUUCUUUCGCAAGGGCAUCUAAGGAAAAGGGGUCAAUCCCCUUUUGAUUAAUAACGACAAAUCCUUUAUCUGAAUCACCACACAACAGAGGAUUGAGCAUCA
B11: chr7:90019433:90019434:+_ENSMUSG00000057706_ENSMUST00000082237|mus_hu|motif|central (ssRNA)
RNA: GGGAGUUCUACAGUCCGACGAUCAAAUAAUACAGUGUUCUUUGCCAUAAGGCCAUACUAAAAUAAAAAGAUUUAACCCAGCGGCAAAAAAGUUCACUGAACUUAAAUUAAAAUACUUGUAAACAUCUUUGCAAUAUGAAAUAUCAACAGAGGAUUGAGCAUCA
B12: chr18:43483763:43483764:-_ENSMUSG00000024501_ENSMUST00000121805|mus_hu|FALSE|FALSE (ssRNA)
RNA: GGGAGUUCUACAGUCCGACGAUCGCAGACUCUUUUACCUUAGUGGCCUGUCUGAUUGCAUGCAUGUAAAUGGGGGGAGGGGAGUCAAACAAAUCAAGGCUAUGCAUAAACAGAAAACAAAGCAAUAUUCGUAAAGCUAGGCAACAACAGAGGAUUGAGCAUCA
B13: chr4:107545374:107545375:+_ENSMUSG00000028613_ENSMUST00000106731|mus_hu|FALSE|FALSE (ssRNA)
RNA: GGGAGUUCUACAGUCCGACGAUCUGAUGGAUAGCCACAAAGCAUAAUCAUCUUAUUUACAAAAAACAAAUGCCCCAAAACCUAAAAAAGCCCCCCCAGCAACCAAACAUCUUCUGUAAAUAUAGUUUUUAAAUGAUGAGUAAGCAACAGAGGAUUGAGCAUCA
B14: chr18:43483763:43483764:-_ENSMUSG00000024501_ENSMUST00000121805|mus_mus|FALSE|FALSE (ssRNA)
RNA: GGGAGUUCUACAGUCCGACGAUCUGCAGAAUCUACCUUAGUGGCCUGUCUGAUCGCAUGCAUGUAAGUGGGGGUGGGGUGGGGGUGGGGUUCAAAGAAAUUGAGAGUAUGCAAAAACAGAAACCAAAGCAAUUCAUAAAGCUACAACAGAGGAUUGAGCAUCA
B15: 160625162_160625282_3606_3pUTR_ENSG00000136536_ENST00000259050|human|control|control (ssRNA)
RNA: GGGAGUUCUACAGUCCGACGAUCAAAACUACCACCCUUAAAUUUUAUAUUUUUGCUUUAAGACAGACAAUGCAAAGGUAACUGGCAAGAGGUGAGCAAAUGUUUUAGAACAUUUAUAUUAUUGCUUAAAAUGAGAUUUGAAAUCAACAGAGGAUUGAGCAUCA
B16: chr7:90019490:90019491:+_ENSMUSG00000057706_ENSMUST00000082237|mus_mus|FALSE|FALSE (ssRNA)
RNA: GGGAGUUCUACAGUCCGACGAUCUCCGUCACAAUCGUGUGAUUAUUAAAAUAAUACAGUGUUCUUUGCCAUAAGGCCAUACUAAAAAUAAAAAGAUUUAACCCAGCUACAAAAAAGUUCACUGAACUUAAAUUAAAAUACUUGCAACAGAGGAUUGAGCAUCA
B17: chr7:90019433:90019434:+_ENSMUSG00000057706_ENSMUST00000082237|mus_hu|mus_mus_mus_hu_True|78_98 (ssRNA)
RNA: B11 RNA with U38C, C39U, U42G, G43C, C45A, A46U, C57U, U58A, G82U, G83A
B18: chr1:10192443:10192444:+_ENSG00000130939_ENST00000377157|hu_hu|FALSE|FALSE (ssRNA)
RNA: GGGAGUUCUACAGUCCGACGAUCGACAGCCGCCAUGUAACUGAGAGCAGCCUCACGGGUUUCGCCAUUUAACAAAAUACUAUGCAGAAUCUUAAAAAGCUCUUGCCUUCCGAGCUCUAAGUAAUGCUGCAAUGAUUGGCUAACCAACAGAGGAUUGAGCAUCA
B19: chr16:2758876:2758877:+_ENSG00000167977_ENST00000301738|hu_hu|FALSE|FALSE (ssRNA)
RNA: GGGAGUUCUACAGUCCGACGAUCAAUUUUAGUGAAUUAAGUCUUAAUAUCUUUAAAUUAAAAAAACCACAAGCCUAUCUACUAUGUCAAGGUCAAAAAUCAAACAACGCUAAGCGGCCAGCAGCUCCCCAGAGAGGAUGCCCACAACAGAGGAUUGAGCAUCA
B20: 62932219_62936930_2744_CDS_ENSG00000061987_ENST00000546600|human|control|control (ssRNA)
RNA: GGGAGUUCUACAGUCCGACGAUCCAUAUUAACUAAACCAGUUUCUAACAAUUUGGCAACAGCAAAAAGAGAUGGUUCCUUAUUAUUUCCAUAGGCCAUAUCCAUUGCUUCUAGAGACAAGGAGCAAAGUGCAUUUAUUAAAUGCAACAGAGGAUUGAGCAUCA
B21: chr14:78183846:78183847:+_ENSG00000119705_ENST00000557342|hu_hu|hu_hu_hu_mus_False|18_98 (ssRNA)
RNA: GGGAGUUCUACAGUCCGACGAUCUCUCAGAAAUCUUUCUUUCUUUUAUGUUUGAGCUCCGUGCAAAGCCUUUGCUCUUUGAGCUUGAACGUGGAUCUAUGGGAGGGAAAGCACUGUAUUUUCCUGUAAUUUUUUUUUUAAAGACAACAGAGGAUUGAGCAUCA
B22: chr7:135123436:135123437:+_ENSMUSG00000030795_ENSMUST00000077609|mus_mus|FALSE|FALSE (ssRNA)
RNA: GGGAGUUCUACAGUCCGACGAUCGCCUCCGCGACCAUUUCCACCACCCCGAUUGAAGUCAGCUCGGCGGGUAGCAAAUGAAACUUUAAUAGGAUUCCCAGAGAAUUCUUUACCAUCAAACCAGUCGAUAGCUGCUUUAGCAGACAACAGAGGAUUGAGCAUCA

The assay has as its target T1, UNK ZnF1-3 (human, UniProt Q9C0B0 31-174).
T1 sequence: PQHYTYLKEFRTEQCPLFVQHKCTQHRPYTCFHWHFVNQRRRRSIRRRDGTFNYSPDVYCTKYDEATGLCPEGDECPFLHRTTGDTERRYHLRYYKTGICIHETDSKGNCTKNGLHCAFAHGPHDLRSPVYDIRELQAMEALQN
The assay is described as follows: nsRBNS (natural sequence RNA bind-n-seq); RBNS binding buffer (assumed for nsRBNS): 25 mM Tris pH 7.5, 150 mM KCl, 3 mM MgCl2, 0.01% Triton X-100, 500 ug/ml BSA, 20 U/ml SUPERase-In, 4 C; UNK is unkempt and MSI1 is Musashi-1; names of the RNAs are library labels; protein concentration not given here; high values mean tight binding.
B1 returned a binding signal of 0.764 enrichment R. The molecule B2 registered a binding signal of 1.59 enrichment R. For the molecule B3, the binding signal amounted to 1.03 enrichment R. As for B4, the figure is 0.645 enrichment R; as for B5, 1.19 enrichment R.

Take B6: the binding signal was determined as 0.581 enrichment R. Molecule B7 gave a binding signal of 1.19 enrichment R. For B8, the binding signal worked out at 1.83 enrichment R.

Molecule B9 returned a binding signal of 0.827 enrichment R.

For B10, the binding signal is 0.804 enrichment R. As for B11, the figure is 3.64 enrichment R. For the molecule B12, the binding signal came out at 1.62 enrichment R. Under B13 stands 2.81 enrichment R; under B14, 5.48 enrichment R; under B15, 8.45 enrichment R. Take B16: the binding signal stood at 3.65 enrichment R. Turning to B17, the binding signal is 3.77 enrichment R. Under B18 stands 1.03 enrichment R; under B19, 3.89 enrichment R. Under B20 stands 1.11 enrichment R.

As for B21, the binding signal was 0.693 enrichment R. Regarding B22, the binding signal amounted to 1.3 enrichment R.
